Source: PubChem BioAssay
Sampled rows, rich in hits. Any-hit rate of the full collection: about 1.8%.
SUMO Mot1 rescue: inhibitors of SUMOylation pathway: yeast Mot1-301 growth rescue; AID 2716; 320,000 compounds, 1% hits; S. cerevisiae Mot1-301 growth rescue, ATP luminescence, 38.5C; percent above DMSO median, 100 means doubled; growth rescue, % at 18.8 µM;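 active = every valid replicate shows activation above 250% relative to neutral control wells; inactive = the rest, any valid replicate at or below 250%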;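 note: OY570 slx delta 5 strain wells were the positive control but not used for scaling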
AI-2 QS modul: modulates the Vibrio harveyi AI-2 quorum sensing system | Vibrio harveyi JMH597 AI-2 luminescence/OD600 ratio, 9 h; hits give low values; strain lacks LuxN and CqsS sensors; 0 = neutral-control median | activity change, % at 7.5 µM | 300,000 compounds, 0.4% hits | AID 2094; in the data active = activity change below about -75%, passing the limit was not always enough; inconclusive = no clear call, values can overlap the other calls;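 note: luminescence divided by OD600 gain over 9 h not by final OD600 alone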
aDG glyco up: increases alpha dystroglycan glycosylation; Pro5-aDG cells, alpha-DG glycosylation AlphaScreen (IIH6); 0% Pro5, 100% B10-LARGE cell signal; activation, % at 10 µM; 360,000 compounds, 0.22% hits;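 active = activation of at least 8% versus controls, or a plate z-score of at least 8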;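 note: Pro5 are CHO cells carrying HIG-tagged alpha-DG that lacks glycosylation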
A1 inh: inhibitors of the anti-apoptotic protein A1, read as caspase activation | MEF A1-2A-BIM cells, Caspase-Glo 3/7 luminescence, 3 h; percent of clofoctol response, vehicle zero | caspase activation, % (no concentration beside the values) | 330,000 compounds, 0.066% hits;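 active = over half of replicate activation scores above 10%, or exactly half above 10 with the replicate mean above 10; inconclusive = replicate mean below 10 yet half the replicates above 10; inactive = over half of replicates below 10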
ARNT TACC3 PPI: disruptors of human ARNT/TACC3 interaction | Q9Y6A5 | AlphaScreen His-ARNT PAS-B/GST-TACC3 binding, luminescence; TACC3 fragment carries E629A point mutation | inhibition, % at 9.99 µM | 390,000 compounds, 0.66% hits | AID 623870;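 active = mean inhibition of replicates at least 50% and at least half of replicates each reaching 50%; inconclusive = half or more replicates reach 50% but mean below 50%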;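 note: 0% = complete ARNT plus TACC3 wells and 100% = ARNT alone without TACC3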
Active calls of the source: *; ? = inconclusive; . = no result given; + = active, no number.

SMILES	SUMO Mot1 rescue	AI-2 QS modul	aDG glyco up	A1 inh	ARNT TACC3 PPI
CC(C)NC(=O)Nc1cccc2c1O[C@H](CN(C)Cc1ccc(Oc3ccccc3)cc1)[C@@H](C)CN([C@@H](C)CO)C2=O	.	.	.	.	+
CN(C)c1ccc(C=c2c3cc(O)ccc3n3c2cc(-c2ccccc2)[n+]3C)cc1	.	.	-1	.	60*
O=C1N(Cc2ccccc2)CC2(Br)COCOC12O (stereo unspecified)	.	.	0	.	8.9*
C[C@H](CO)N1C[C@H](C)[C@H](CN(C)Cc2ccc(Cl)c(Cl)c2)Oc2ccc(NC(=O)CCC(F)(F)F)cc2CC1=O	.	.	.	.	-2
O=S(=O)(N/N=C\C=C\c1ccccc1)c1ccc(Br)cc1	54	-92*	1	1	13
O=C(NC(=S)Nc1ccccc1Br)C1CC1	1	-77*	0	0	4
COc1cccc(Nc2nc(NCCO)nc(N3CCCC3)n2)c1	2	-1	0	1	+
COc1ccc(C(=O)Oc2c(CN3CCOCC3)cc(Cl)c3cccnc23)cc1	-16	0	1	0	65*
COc1ccc(N2C(=O)CC(N(C)CCc3ccc(OC)c(OC)c3)C2=O)cc1 (stereo unspecified)	-10	58	0	0	-7
O=C(NNC(=S)NC(=O)c1cccs1)c1ccc(O)cc1	-12	-34	0	1	37
Cc1c(N/N=C(\C#N)C(=O)c2ccccc2)c(=O)n(-c2ccccc2)n1C	.	54	0	.	67*
c1cn(CCCNC2=NCCCCC2)cn1	-13	19	0	1	97*
COc1ccc(N2C(=O)CC(NNc3ncc(Cl)cc3Cl)C2=O)cc1 (stereo unspecified)	.	29	0	0	68*
Clc1ccc(CSc2ccc(-c3ccco3)nn2)cc1	-28	-35	0	-1	-7
COc1ccc(NC(=O)CSCC(=O)N2CCCc3ccccc32)cc1	-24	28	0	1	0
Cc1ccc(C(=O)Sc2cccccc2=O)cc1	25	11	0	-2	57*
COc1ccc(S(=O)(=O)N2CCOCC2)cc1NC(=O)COC(=O)c1[nH]c(C)c(C(C)=O)c1C	13	.	0	-2	-7
CSc1nc(N(C)C)nc(N(C#N)CCOC(C)=O)n1	656*	16	0	1	13
CC(C)CN(C(=O)COC(=O)c1ccc2c(c1)OCCO2)c1c(N)n(Cc2ccccc2)c(=O)[nH]c1=O	7	24	0	0	3
COc1ccc(CCNc2nc(-c3ccccn3)cs2)cc1OC	2	29	0	0	65*
Clc1ccc2ccc3cccnc3c2n1	1	-1	0	1	15
NC(=O)Nn1c(CCC(=O)O)ccc1-c1ccc(F)cc1	349*	26	0	-1	2
CCc1ccc(NC(=O)Cn2c3[n+](c4c(F)c(F)ccc42)CCCCC3)cc1	708*	31	0	1	3
CCc1nnc(NC(=O)CSc2nc(-c3ccccc3)cc(-c3ccc(F)cc3)c2C#N)s1	-9	7	0	7.1*	-4
Cc1ccc2cc(CN(C(=O)c3ccco3)c3ccccc3C)c(=O)[nH]c2c1	-7	28	0	0	-3
SMILES	SUMO Mot1 rescue	AI-2 QS modul	aDG glyco up	A1 inh	ARNT TACC3 PPI
COc1ccccc1/C=C\C(=O)NCC(=O)N/N=C/c1ccc(O)cc1O	-4	-18	0	0	54*
CCC(=O)Nc1sc2c(c1C#N)CCC2	5	15	0	0	-7
CCOc1cccc(CN2CCC(Oc3ccc(C(=O)N4CCCC4)cc3)CC2)c1	-1	32	0	-1	-8
COc1ccc(C(=O)NCC(=O)OCC(=O)Nc2sccc2C#N)cc1OC	58	7	0	0	-5
Cc1ncc(CO)c(/C=N/NC(=O)c2ccccc2Br)c1O	-5	13	0	-1	61*
Nc1ccccc1N=Cc1ccc(-c2cccc(Cl)c2)o1	444*	2	0	-2	6
COc1ccc(CCNC(=O)Cn2nnc(-c3cccc(OC)c3OC)n2)cc1OC	31	9	0	-1	1
CC(C)(C)NCC(=O)N/N=C/c1ccc(OCc2ccccc2)cc1	-36	39	0	-2	8
CCCn1c(/N=C/c2ccc3c(c2)OCO3)nc2ccccc21	35	30	0	1	5
C[C@@H]1CCCCO[C@H](CN(C)Cc2ccc3c(c2)OCO3)[C@@H](C)CN([C@H](C)CO)C(=O)c2cc(NC(=O)Nc3ccc(C(F)(F)F)cc3)ccc2O1	.	.	.	.	30
O=C(C1CCN(S(=O)(=O)c2cnc[nH]2)CC1)N(CCc1ccccc1)Cc1ccccc1	417*	31	0	0	-3
COc1ccccc1/C=C/C(=O)NCC(=O)N/N=C/c1ccccc1	-12	32	0	-1	.
O=C(CCCOc1ccccc1)N1CCN(c2ccccc2)CC1	13	12	0	-2	0
O=C(NCc1ccccn1)c1ccc(/C=N/O)nc1	11	25	0	0	38*
CCCCC(=O)NC(c1ccc(N(CC)CC)cc1)c1ccc2cccnc2c1O (stereo unspecified)	9	-43	0	-1	37
O=C(NNC(=S)NCc1ccc(Cl)cc1)c1cccnc1	2	-50	0	-1	-5
Cc1ccc(C(C)NC(=O)c2cccs2)cc1 (stereo unspecified)	73	47	0	-1	-4
Cc1cc(NC(=O)CSc2nnc(-c3ccco3)o2)no1	0	21	0	0	59*
COc1ccccc1N1CCN(CCCN2C(=O)C3CCCCN3C2=O)CC1 (stereo unspecified)	.	.	0	.	-3
N/C(Cc1ccc(Cl)c(Cl)c1)=N\OC(=O)c1cccs1	324*	?	0	0	-1
Cn1cc(CN2CCC(C(=O)NC(c3ccc(-c4ccccc4)cc3)c3cnccn3)CC2)c2ccccc21 (stereo unspecified)	.	.	-1	.	.
COc1ccc(-c2nc3ccccc3n2Cc2ccccc2)cc1	6	27	1	0	-4
NS(=O)(=O)c1cccc(NC(=O)CSc2nc3ccccc3[nH]2)c1	9	40	0	1	-3
O=C(CSc1nnc(COc2cccc3cccnc23)o1)N1CCc2ccccc21	-8	4	0	0	-2
O=C(C/C=N/OCc1ccccc1F)c1cnc(-c2ccc(Cl)cc2)s1	791	19	0	0	-5
CC(C)(C)C(=O)Nc1ccccc1C(=O)NCCCn1ccnc1	-3	21	0	1	61*
CCc1ccc(N(C(=O)c2csnn2)C(C(=O)NC(C)(C)C)c2ccncc2)cc1 (stereo unspecified)	16	12	0	0	4
O=C(Nc1ccc(O)c2c(=O)cc(-c3cccc(Cl)c3)oc12)c1cccc(Cl)c1	-19	-4	0	15*	-3
